Bioassay records (PubChem BioAssay)
Shown are actives, neighbours in structure and some others; about 6% of the full set was active somewhere.
D1 agonist – agonists of human D1 dopamine receptor | P21728 | HEK293 T-REx D1 cells, calcium flux, agonist mode | activation, % at 2 µM | 360,000 compounds, 1% hits | AID 504660; in the data active = activation above about 30%
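Agonism was scored from calcium flux recorded over 180 s (1 read/s) after pintool compound addition, following a 10-cycle baseline. Cells were inducible force-coupled HEK293 TREx D1, plated overnight at 30 C and loaded with no-wash calcium dye.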
D1 potentiator – potentiators of human D1 dopamine receptor | P21728 | HEK293 TREx D1 cells, calcium flux, dopamine EC20 potentiation | potentiation, % at 10 µM | 360,000 compounds, 0.036% hits; in the data active = potentiation above about 30%
Chronic BCR inh – blocks chronic active B-cell receptor signaling. 340,000 compounds, 0.05% hits. ABC-DLBCL IkBa-CBG/CBR reporter, luminescence ratio, 4 h. Potency, µM (top dose mostly 46.1 µM), hits mostly inhibitors; active = well fitted inhibition curve with a large enough effect in the signal ratio, with a control signal flat, not every such curve was filed as active; inconclusive = small, poorly fitted or top-dose-only effect, or effect the other way, or a change in a side signal; the % refers to the signal ratio
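Concentration-response series (up to 46 uM) were applied to TMD8 dual-reporter cells for 4 h at 37C with doxycycline. Green/red ratio, after filter-overlap correction, defined %Activity; red signal alone was normalised to basal cells and zero luminescence.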
DRD3 agonist – D3 dopamine receptor (human) agonism; 410,000 compounds, 0.58% hits; D3R DiscoveRx beta-arrestin cells, luminescence, 90 min; max activation, %; AID 652048; in the data active = max activation above about 30%
Target sequence (P35462 whole entry, looked up): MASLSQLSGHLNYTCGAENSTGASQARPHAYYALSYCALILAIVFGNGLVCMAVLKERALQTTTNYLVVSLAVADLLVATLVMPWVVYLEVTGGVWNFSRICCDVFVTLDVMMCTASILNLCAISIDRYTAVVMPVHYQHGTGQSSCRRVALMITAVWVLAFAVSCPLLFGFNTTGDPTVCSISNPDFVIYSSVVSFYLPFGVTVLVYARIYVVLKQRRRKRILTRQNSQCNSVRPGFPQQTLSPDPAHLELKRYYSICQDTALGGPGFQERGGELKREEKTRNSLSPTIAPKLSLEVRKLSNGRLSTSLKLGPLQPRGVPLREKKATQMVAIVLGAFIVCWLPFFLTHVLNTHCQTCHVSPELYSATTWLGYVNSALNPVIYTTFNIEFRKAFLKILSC
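Cells at 1500/well, incubated overnight, then treated with pinned compounds (dopamine as control) for 90 min at 37 degrees C. DiscoveRx reagent added for 30 - 60 minutes at room temperature; luminescence read.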
D1 antagonist – blocks dopamine activation of the human D1 receptor | P21728 | HEK293 TREx D1 cells, calcium flux, dopamine EC80; stronger effect = lower value | activity change, negative = inhibition, % at 10 µM | 360,000 compounds, 3.2% hits | AID 504652; in the data active = activity change below about -30%
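Tetracycline-induced HEK293 T-REx cells with force-coupled D1 receptor were loaded with a no-wash calcium dye. Compound was added after a 10 s baseline and read kinetically for 180 s; EC80 dopamine was then added and calcium flux followed another 180 s.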
D3 antag – antagonists of human D3 dopamine receptor | P35462 | D3R cells, DiscoveRx beta-arrestin luminescence, antagonist mode; stronger effect = lower value | max response, negative = inhibition, % | AID 652054 | 360,000 compounds, 2.5% hits; in the data active = max response below about -50%; inconclusive = no clear call, values can overlap the other calls
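Cells expressing the human receptor were seeded at 1500 cells/well, incubated overnight at 37 degrees C in 5% CO2, then exposed to library compounds with dopamine controls for 90 minutes at 37 degrees C before luminescent detection.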
Each line names hits and unclear results; the compound was inactive in the other large screens.

COc1cccc(NC(=S)NC(Cc2ccccc2)c2ccccc2)c1 (stereo unspecified)	none (no result: D1 agonist, D1 potentiator, Chronic BCR inh, D1 antagonist)
COC(=O)CCn1c(C)cc(C(=O)COc2ccccc2C(N)=O)c1C	D1 antagonist -56
COc1cc(/C=N/NC(=O)c2nnn(-c3nonc3N)c2C(C)C)ccc1OCc1ccc(F)cc1	Chronic BCR inh inconclusive, DRD3 agonist 56.7
Cc1cc(=O)c(C(=O)O)cn1Nc1ccc(Cl)cc1	Chronic BCR inh inconclusive, D3 antag -53
Nc1nc(OCc2ccccc2)c2[nH]cnc2n1	D3 antag -121 (no result: D1 agonist, D1 potentiator, Chronic BCR inh, D1 antagonist)
Cc1ccc([N+](=O)[O-])cc1NC(=O)Cc1ccc(F)cc1	none
CCCCNC(=O)C1(C)CCCCN1Cc1ccc(-c2ccccc2)cc1 (stereo unspecified)	D3 antag inconclusive (no result: D1 agonist, D1 potentiator, Chronic BCR inh, D1 antagonist)
Cc1cc(C)cc(Oc2c(C(F)(F)F)oc3c(CN4CCCC(C)C4)c(O)ccc3c2=O)c1 (stereo unspecified)	none (no result: Chronic BCR inh, D3 antag)
CC(C)(C)C(=O)/C=c1\s/c(=C\c2ccc(-c3ccc([N+](=O)[O-])cc3)o2)c(=O)n1CC(=O)NC(N)=O	D1 agonist 894, Chronic BCR inh inconclusive
Cc1ccc(-c2ccc(/C=C(\C#N)C(N)=S)n2C)cc1	Chronic BCR inh inconclusive, D1 antagonist -51
Cc1cccc(-n2c(C)nc3cc(C(=O)NCCC4=CCCCC4)ccc32)c1	none (no result: D3 antag)
Fc1ccc(CN2CCCN(Cc3nc(-c4ccc5c(c4)OCO5)no3)CC2)cc1	none
Cc1ccc(C(=O)N2CCc3cc(CNC(=O)CCc4ccccc4)ccc32)cc1	Chronic BCR inh inconclusive (no result: D3 antag)
COc1ccc(CN2CCOCC2)cc1OC	none
C/C(=C(\CCOC(=O)c1ccccc1)SS/C(CCOC(=O)c1ccccc1)=C(/C)N(C=O)Cc1cnc(C)nc1N)N(C=O)Cc1cnc(C)nc1N	none (no result: D1 agonist, D1 potentiator, Chronic BCR inh, D1 antagonist, D3 antag)
CC1CN(Cc2cc(=O)n3ccsc3n2)CC(C)O1 (stereo unspecified)	D1 antagonist -49
CCOc1ccc(C(=O)N/N=C(\c2ccccc2)c2ccccn2)cc1	D1 antagonist -33
O=C(CCC(=O)Nc1ccc(F)cc1)N/N=C/c1cccs1	none
CCOc1ccccc1NC(=O)c1ccc2c(c1)CCCN2S(C)(=O)=O	none (no result: Chronic BCR inh, D3 antag)
C=C(CN(C)C)C(=O)c1cc(OC)c(OC)cc1OC	D3 antag inconclusive (no result: D1 agonist, D1 potentiator, Chronic BCR inh, D1 antagonist)
Cc1cc(C(=O)COc2ccccc2C(N)=O)c(C)n1CC1CCCO1 (stereo unspecified)	none
COc1ccccc1N1CC(C)(C)C(=O)N(C(=O)c2ccc(C)cc2)C1=S	D1 antagonist -44.5
O=C1OC(C(=O)Nc2cc(C(F)(F)F)ccc2Cl)Cc2ccccc21 (stereo unspecified)	none (no result: Chronic BCR inh, D3 antag)
CSc1nc(Nc2ccc(C)cc2C)cc(-c2ccccc2)n1	DRD3 agonist 33 (no result: Chronic BCR inh, D3 antag)
COc1cccc(CNC(=O)CCn2cnc3ccccc3c2=O)c1	none (no result: Chronic BCR inh, D3 antag)
CO/N=C(\C(=O)N[C@@H]1C(=O)N2C(C(=O)OCOC(=O)C(C)(C)C)=C(/C=C\c3scnc3C)CS[C@H]12)c1csc(N)n1	none (no result: D1 agonist, D1 potentiator, Chronic BCR inh, D1 antagonist, D3 antag)
CN(C)CCNC(=O)C(=O)c1c(-c2ccccc2)cc2ccccn12	none
COc1ccc(C)cc1NC(=O)CN1CCN(c2ccccc2F)CC1	Chronic BCR inh inconclusive, D3 antag -70
Cc1ccc(Cn2cnc3sc4c(c3c2=O)CCC4)c(C)c1	D1 potentiator 38
CC(C)(C)c1ccc(-c2nnc(-c3ccccc3NC(=O)c3cccc(C(F)(F)F)c3)o2)cc1	none (no result: Chronic BCR inh, D3 antag)
COc1cc(NC(=O)C(OC(=O)CNC(=O)c2ccccc2)c2ccccc2)c(OC)cc1Cl (stereo unspecified)	none (no result: Chronic BCR inh, DRD3 agonist, D3 antag)
C=CS(=O)(=O)N(Cc1ccccc1Br)[C@H](CO)CC(C)C	D3 antag -81 (no result: D1 agonist, D1 potentiator, Chronic BCR inh, D1 antagonist)
COc1cc(CC(=O)OCC(=O)c2ccc[nH]2)cc(OC)c1OC	none (no result: D1 agonist, D1 potentiator, D1 antagonist)
CCOCCCN(C)C1CCN(C(=O)c2oc3ccccc3c2NC(=O)COc2ccc(F)cc2)CC1	none
CC(Sc1ccc(Cl)cc1)C(=O)Nc1ccc(S(=O)(=O)N2CCOCC2)cc1 (stereo unspecified)	D1 agonist 56
COc1ccccc1Nc1nc(C)cs1	D3 antag inconclusive
Cc1cccc(C)c1NC(=O)CN1CCN(C/C=C/c2ccccc2)CC1	D3 antag inconclusive (no result: D1 agonist, D1 potentiator, Chronic BCR inh, D1 antagonist)
Cc1ccc2nsnc2c1NC(=O)CCc1ccccc1	none
Cc1cc(C)c(/C=C(\C#N)C(N)=S)c(C)c1	Chronic BCR inh inconclusive
COC(=O)c1cccc2c1NC(=O)C2=O	D3 antag -75
O=c1c2ccccc2[nH]c(=S)n1CCCN1CCC(Cc2ccccc2)CC1	Chronic BCR inh inconclusive, D1 antagonist -31, D3 antag -90
COc1ccccc1CNc1nc(NC(C)C)nc2cc(-c3ccccc3)sc12	D3 antag -64 (no result: D1 agonist, D1 potentiator, Chronic BCR inh, D1 antagonist)
Cc1nn(C)c(Cl)c1NC(=O)OCc1ccc(Cl)cc1Cl	D1 antagonist -37.2
CCCNS(=O)(=O)c1ccc2nc(NC(=O)c3ccc(F)cc3)sc2c1	none (no result: Chronic BCR inh, D3 antag)
C[C@H]1CN([C@@H](C)CO)C(=O)CCCn2nncc2CO[C@H]1CN(C)C(=O)c1ccc2ccn(C)c2c1	none (no result: D1 agonist, D1 potentiator, Chronic BCR inh, D1 antagonist)
COc1ccccc1C1=CC(=O)C[C@H](c2ccc(Cl)cc2)C1	D1 antagonist -36
COc1cccc(C(=O)NC2CCCN(C3Cc4ccccc4C3)C2)c1OC (stereo unspecified)	D3 antag -93
COc1ccc(-c2nnn(CC(=O)N(c3cccc(O)c3)C(C)C(=O)NC3CCCC3)n2)cc1OC (stereo unspecified)	D1 antagonist -31.8
COc1ccc(C(=O)NCCn2cc(SCC(=O)NCc3ccco3)c3ccccc32)cc1	Chronic BCR inh inconclusive, D3 antag -69
COc1ccc(C2C(C(=O)N3CCN(c4ccccc4)CC3)c3ccccc3C(=O)N2C)cc1OC (stereo unspecified)	none
Cc1ccccc1OCC(=O)Nc1ccc2nc(SCc3ccccc3)sc2c1	none (no result: Chronic BCR inh, D3 antag)
COc1ccc(C(=O)Cn2nc(CNc3ccc(Br)cc3)[n+]3c2CCCCC3)cc1	Chronic BCR inh inconclusive
CCOc1ccccc1NC(=O)N1CCN(Cc2nc3ccc(C)cc3o2)CC1	none (no result: Chronic BCR inh, D3 antag)
CCCC(=O)N1CCN(c2ccc(NC(=O)c3cc4ccccc4o3)cc2Cl)CC1	Chronic BCR inh inconclusive, DRD3 agonist 35, D1 antagonist -47
Nc1nc2c(s1)CC(c1ccccc1)CC2 (stereo unspecified)	D1 antagonist -30
CC(C)CN1C(=O)c2ccc(C(=O)Nc3ccc(O)cc3C(=O)O)cc2C1=O	D1 antagonist -76
CCOC(=O)c1cccc(NC(=O)c2nn(-c3ccc(OC)cc3)c(=O)c3c2c2ccccc2n3C)c1	none (no result: Chronic BCR inh, D3 antag)
CC(C)c1ccc(OCC(=O)NCC(c2ccc(Cl)cc2)N2CCOCC2)cc1 (stereo unspecified)	none (no result: Chronic BCR inh, D3 antag)
Cc1ccccc1NC(=S)NNc1ncc(C(F)(F)F)cc1Cl	D3 antag -93.1
Cc1ccc(OCC(=O)Nc2ccc(C)c(S(=O)(=O)N3CCCCC3)c2)c([N+](=O)[O-])n1	Chronic BCR inh inconclusive
